# Compounds with a hit are over-represented: about 2% of the library has one in this group of screens.
# IL-2 act = activates IL-2 in a cell-based reporter assay. activation, % (series mostly up to about 46 µM). IL-2 activation reporter assay, cell-based qHTS; stimulated with anti-CD3/CD4/CD28 beads; in transgenic mouse T cells. actives 0.065% (n = 360,000); in the data active means activation above about 50%; inconclusive means mostly about 30% to 49%; further: 0% is about no effect
#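 Unstimulated transgenic mouse T cells preincubated 60 min with compound, then stimulated with anti-CD3/anti-CD4-coated beads plus anti-CD28 for 18 h at 37 degrees C. IL-2 response read as EGFP and DsRed fluorescence by plate cytometry.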
# NPSR antag = antagonists of human neuropeptide S receptor cAMP signaling; Q6W5P4; CHO-NPSR cells, cAMP TR-FRET, antagonist mode; Potency, µM (titrated, usually from 38.3 µM), inactives show at the highest dose activity change, negative = inhibition, actives largely listed as inhibitors; actives 1% (n = 220,000); AID 1461; further: potency means the concentration at half of the fitted maximal effect; on the % scale 0 is the no-effect control and ±100 the full control effect; nearly all actives have a fitted effect of over 50% in size
# ClpP mod = qHTS Assay for Activators of ClpP; purified B. subtilis ClpP, FRET peptide cleavage, 20 min; Potency, µM (titrated, usually from 57.5 µM), for the others: top-dose activity change, negative = active; ATP-dependent Clp protease proteolytic subunit (Bacillus subtilis (strain 168)), P80244; actives 1.9% (n = 340,000); active means well fitted falling curve with a large enough effect; inconclusive means small, poorly fitted or top-dose-only effect; inactive means no such curve, though single readings can be large or run the other way; further: potency means the concentration at half of the fitted maximal effect; the source files actives as falling curves though it sought activators and does not explain the sign; nearly all actives have a fitted effect of over 65% in size
# Target sequence (P80244 whole entry, looked up): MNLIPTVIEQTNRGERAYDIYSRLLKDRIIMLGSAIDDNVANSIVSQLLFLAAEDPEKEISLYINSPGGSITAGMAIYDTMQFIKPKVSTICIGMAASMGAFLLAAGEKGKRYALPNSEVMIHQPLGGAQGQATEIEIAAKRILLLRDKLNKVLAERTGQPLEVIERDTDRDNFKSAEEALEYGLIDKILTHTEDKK
#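 Buffer: 100 mM Tris/HCl pH8, 100 mM KCl, 0.05% low protease BSA, 2.5% glycerol, 0.01% Tween-20. ClpP 10 microg/mL final; 20 min RT; delta FRET normalized to ADEP and DMSO controls.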
# PKM2 act = PKM2 (human) enzyme activation | P14618 | purified PKM2, Kinase-Glo ATP luminescence, activation; response scale: 0% is enzyme alone, no compound | Potency, µM (top dose mostly 57.5 µM), for the others: at the highest dose activation, most hits filed as activators | actives 0.34% (n = 260,000); further: potency means the concentration at half of the fitted maximal effect; on the % scale 0 is the no-effect control and ±100 the full control effect; nearly all actives have a fitted effect of over 55% in size
# Target sequence (P14618 whole entry, looked up): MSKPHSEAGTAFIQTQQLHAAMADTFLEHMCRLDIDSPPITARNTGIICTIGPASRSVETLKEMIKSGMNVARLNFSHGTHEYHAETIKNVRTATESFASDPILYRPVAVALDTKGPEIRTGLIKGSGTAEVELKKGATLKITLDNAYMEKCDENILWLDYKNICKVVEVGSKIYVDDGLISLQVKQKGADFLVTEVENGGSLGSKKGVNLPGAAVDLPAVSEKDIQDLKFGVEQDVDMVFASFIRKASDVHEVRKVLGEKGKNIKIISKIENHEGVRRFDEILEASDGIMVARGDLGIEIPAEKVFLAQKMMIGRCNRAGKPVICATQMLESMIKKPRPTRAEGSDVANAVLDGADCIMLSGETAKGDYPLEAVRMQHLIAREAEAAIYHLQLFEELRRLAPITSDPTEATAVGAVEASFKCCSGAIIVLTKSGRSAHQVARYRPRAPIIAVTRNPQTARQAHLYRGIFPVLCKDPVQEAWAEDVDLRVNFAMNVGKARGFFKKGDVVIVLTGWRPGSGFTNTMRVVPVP
#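 Purified hPK-M2 (>95%) run at intermediate activity with 0.1 mM ADP and 0.5 mM PEP in 50 mM imidazole pH 7.2, KCl, MgCl2; 1 h room temperature. ATP formed read by Kinase-Glo luminescence; normalized to uninhibited and no-enzyme controls.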
# Active calls of the source: *; ? = inconclusive; . = no result shown; ! = not active in a repeat; [ ] = dose if it differs, or a comment. Unless noted, the call rests on the fitted dose curve; in most records, active means well fitted curve in the direction sought with a large enough effect; inconclusive means small, poorly fitted or top-dose-only effect, or another doubt; inactive means no such curve, though single readings can be large; an effect the other way counts as inactive or inconclusive.
SMILES,IL-2 act,NPSR antag,ClpP mod,PKM2 act
COc1cc2c3nnc(-c4ccccc4)c-3cn(Cc3ccc(F)cc3)c2cc1OC,12,?,.,14%
CCCCn1c(N)c(N(CCC(C)C)C(=O)c2ccccc2C)c(=O)[nH]c1=O,1,.,.,0%
Cc1ccc(-n2ncc3ccccc3c2=O)cc1Cl,0,-18%,-1%,1%
COc1nc(Cl)cn(-c2ccc(C)cc2)c1=O,-1,5%,-8%,5%
Cc1cc2n(n1)C(c1cn(-c3ccccc3)nc1C)Nc1ccccc1-2 (stereo not drawn),-1,-4%[46.1 µM],2.5µM*,1%
N#CC1=C(N)C2=CCCC[C@H]2[C@H](c2ccc(Br)cc2)C1(C#N)C#N,-2,-16%[46.1 µM],7%,7.9µM*
Cc1ccc(O)c(C(=O)c2cnn(C(=O)COc3ccc(Cl)cc3)c2)c1,-2,0%,16µM*,?
COc1ccc2nc(NC(=O)c3cccc(N4C(=O)CCC4=O)c3)sc2c1,-1,.,-2%,.
CCOc1ccc(NC(=O)N(Cc2ccc(CC)cc2)Cc2cn[nH]c2-c2ccc(OC)cc2)cc1,.,.,1%,.
CCOc1cc(S(=O)(=O)NC2CC2)c(OCC)cc1-n1cnnn1,-1,-5%[46.1 µM],32µM*,12%
O=[N+]([O-])c1cc(C=Nc2ccc3ccccc3c2)ccc1Br,-2,-9%[46.1 µM],28µM*,-10%
Cc1ccc(NC(=O)C(C)OC(=O)CCNS(=O)(=O)c2ccc(C)cc2)cc1 (stereo not drawn),-1,-1%,32µM*,0%
COc1ccc(-c2nc(C#N)c(NCc3ccccc3Cl)o2)cc1,0,-20%[46.1 µM],35µM*,7%
O=C(Nc1cc(S(=O)(=O)N2CCCCCC2)ccc1OCC(F)(F)F)C1CCC1,-1,.,2%,4%
Cn1cc(S(=O)(=O)c2ccccc2)c(=O)c2cc(F)c(N3CCOCC3)cc21,-1,.,28µM*,.
CCC(=O)c1ccc(OCC(=O)Nc2nc(-c3cccnc3)cs2)cc1,-1,.,32µM*,.
COc1ccc(NC(=O)c2[nH]c(C)c(C(C)=O)c2C)cc1Cl,1,-2%[46.1 µM],-3%,-11%
Cc1cnc(C(=O)NCCc2ccc(C(F)(F)F)cc2)cn1,-5,.,.,0%
NC(=O)[C@@H]1CCCN1Cc1c(C(=O)N2CCN(C3CCCCC3)CC2)nc2ccccn12,1,.,18µM*,-6%
COc1ccc(-c2[nH]c(-c3ccccc3)nc2SCC(=O)NC2CCCC2)cc1,-4,-15%,22µM*!,0%
CN1CCN(S(=O)(=O)c2ccc(NC(=O)c3cccs3)cc2)CC1,0,-27%[46.1 µM],-1%,-3%
CC1CN(C(=O)COC(=O)c2ccc(Cl)c(N)c2)CC(C)O1 (stereo not drawn),-2,.,.,0%
COCCNC(=O)c1cc2c(-c3ccccc3F)nn(C)c2s1,0,14%,25µM*,-1%
Cc1ccc(-c2nnn(CC(=O)Nc3ccccc3-c3ccccc3)n2)c(-n2cnnn2)c1,3,-26%[46.1 µM],11µM*,0%
CC(=O)Nc1cccc(OCC(=O)NS(=O)(=O)c2ccc(Cl)cc2)c1,-2,8%[46.1 µM],32µM*,0%
SMILES,IL-2 act,NPSR antag,ClpP mod,PKM2 act
CCCC(C)NC(=O)c1ccc(C2SCC(=O)N2Cc2ccco2)cc1 (stereo not drawn),1,-14%[46.1 µM],32µM*,0%
Cc1ccc(S(=O)(=O)N2CCC(C(=O)NCCc3ccccn3)CC2)cc1,7,7%,22µM*,0%
O=C(COC(=O)c1cnccn1)Nc1cccc(F)c1,4,.,0%,.
CC(C)CCN1C(=O)c2ccc(C(=O)NCc3ccccn3)cc2C1=O,2,.,32µM*,.
O=S1(=O)C=C(SCc2cccc(Cl)c2)Nc2ccccc21,-5,1%[46.1 µM],32µM*,2%
CCOC(=O)c1cnc2ccc(OC)cc2c1NCc1ccccc1,-6,-38%,-18%,3%
CCn1cc(Br)c(C(=O)NC(C)c2ccccc2)n1 (stereo not drawn),72*,-6%[46.1 µM],1%,-3%
Clc1ccc2nc(-c3ccc(Br)s3)cn2c1,1,1%[46.1 µM],20µM*,0%
CN(C)S(=O)(=O)c1ccc(C(=O)NCCN2C(=O)S/C(=C\c3cccnc3)C2=O)cc1,-1,2%,.,16µM*
COc1ccc(C(=O)CSc2nnc(C3CCCCC3)n2N)c(OC)c1,0,-10%[46.1 µM],-1%,-1%
O=C(c1ccccc1)C(CCc1ccccn1)CCc1ccccn1,0,.,3.5µM*,.
Cc1ccccc1-n1c(SCc2csc(Nc3ccccc3)n2)nnc1-c1cccnc1,0,-15%[46.1 µM],-1%,1%
Cn1cnnc1Sc1cc(N2CCN(S(=O)(=O)c3ccc(Cl)c(Cl)c3)CC2)ccc1[N+](=O)[O-],2,-24%[46.1 µM],0%,2.8µM*
Cn1c(/C=N/n2cnnc2)nc2ccccc21,0,2%[46.1 µM],14µM*,0%
COCCNC(=O)c1ccc2c(c1)S(=O)(=O)c1ccccc1C2=O,-1,.,0%,.
CC1=C(C(=O)N2CCCC(CCC(=O)NCc3ccccc3F)C2)OCCO1 (stereo not drawn),-2,-1%,.,?
COc1cc(C(=O)N(Cc2cc3cc(C)ccc3[nH]c2=O)CC2CCCO2)cc(OC)c1OC (stereo not drawn),-1,-8%[46.1 µM],-4%,0%
COc1ccccc1C(=O)Oc1ccc(C(C)(C)C)cc1,-1,?,1%,-6%
COc1cc(OC)c2c(C)c(Cl)c(=O)oc2c1,-3,-8%[46.1 µM],2.8µM*,-3%
COc1ccc(CCNS(=O)(=O)CC23CCC(CC2=O)C3(C)C)cc1OC (stereo not drawn),2,.,0%,1%
Cc1cccc(OCC(=O)Nc2ccc3c(C)cc(=O)oc3c2)c1,4,0%,13µM*,-8%
O=C(NCCC1=CCCCC1)C(=O)NCC1OCCCN1S(=O)(=O)c1cc(F)ccc1F (stereo not drawn),-3,-13%,-2%,-2%
COC(=O)Cn1c(=NC(=O)c2cc(OC)cc(OC)c2)sc2cc(OC)ccc21,-2,-31%,28µM*,-1%
c1ccc2oc(-c3ccc4nc[nH]c4c3)nc2c1,1,-17%[46.1 µM],25µM*,2%
Cc1c(NC(=O)COC(=O)c2cc3c4ccccc4n(C)c3s2)c(=O)n(-c2ccccc2)n1C,-2,-7%[46.1 µM],25µM*,7%
SMILES,IL-2 act,NPSR antag,ClpP mod,PKM2 act
O=C1NC(=O)c2c(NC(=O)C3CCCO3)cccc21 (stereo not drawn),0,-8%[46.1 µM],16µM*,10%
Cc1ccc(C(C)NC(=S)NC2CCCCC2)cc1C (stereo not drawn),.,.,.,1%
CC(=O)c1cccc(-c2ccnc3c2CC(C(=O)NC(C)C)O3)c1 (stereo not drawn),1,.,1%,.
COc1ccc(/C=C/c2nnc(NC(C)=O)s2)cc1,3,-28%,.,-10%
CCC(=O)N/C(N)=N/c1nc(C)c2cc(OC)ccc2n1,0,-9%[46.1 µM],3.2µM*,2%
O=C(N/N=C1\CCCc2c1[nH]c1ccc(Cl)cc21)c1ccncc1,-3,-5%[46.1 µM],-2%,-6%
COc1ccc(N2CCN(C(=O)/C=C/c3ccco3)CC2)cc1,-1,-15%,.,-1%

# From PubChem
